In all, about 290,000 compounds went through this assay and about 890 (0.31%) were called active. No stated cut-off is given here; in the data, active means inhibition mostly above about 52% (no sharp cut-off); inactive means mostly below about 76%. For the sample, actives were picked, then their nearest neighbours and some compounds at random.
Test: cell-free HIV fusion peptide-binding blockers – biochemical, uHTS, fluorescence dequenching, primary screen (AID 1986)
Details: 30 min, stronger effect = higher value
[1] = measured here: repeat confirmation average inhibition, at 18.6 µM

SMILES: O=C(CCCCCN1C(=O)c2ccccc2C1=O)Nc1ccc(C(=O)O)cc1
- inhibition (at 20 µM): -1% (inactive)

SMILES: CCCCNC(=O)Oc1cc(CCl)on1
- inhibition (at 20 µM): 0.1% (inactive)

SMILES: CCCCCCc1cc2cc(-c3nnc(-c4ccccc4OC)o3)c(=O)oc2cc1O
- inhibition (at 20 µM): 81.8% (inactive)
- inhibition [1]: 45.4%

SMILES: Cc1ccc(S(=O)(=O)NC(=O)c2ccc(-c3ccc(C)c4ccccc34)o2)cc1
- inhibition (at 20 µM): 23.3% (inactive)

SMILES: CCCC1(c2ccccc2)NC(=O)N(CC(=O)Nc2cc(OC)cc(OC)c2)C1=O (stereo not given)
- inhibition (at 20 µM): 0.8% (inactive)

SMILES: O=C(NN=C1CCN(Cc2ccccc2)CC1)c1cc2ccccc2cc1O
- inhibition (at 20 µM): 56% (active)

SMILES: CC(=O)N1C(=O)/C(=C2\SC(=S)N(NS(=O)(=O)c3ccc(C)cc3)C2=O)c2ccccc21
- inhibition (at 20 µM): 55.6% (inactive)
- inhibition [1]: -0.3%

SMILES: COc1ccc(/C=c2\s/c(=C/C(=O)c3ccc(C)cc3)[nH]c2=O)cc1OC
- inhibition (at 20 µM): 77.2% (active)

SMILES: COc1ccc2c(c1)c(C(=O)N/N=C/c1cccc(Br)c1)c(C)n2C
- inhibition (at 20 µM): 0.5% (inactive)

SMILES: COc1ccc(OC)c(/C=C2\N=C(c3ccccc3)OC2=O)c1
- inhibition (at 20 µM): 60.8% (active)

SMILES: O=C(N/N=C/c1ccncc1)c1cccs1
- inhibition (at 20 µM): -1.5% (inactive)

SMILES: COc1ccc(OC)c(/C=C2\SC(=S)N(Cc3cccnc3)C2=O)c1
- inhibition (at 20 µM): 36.3% (inactive)

SMILES: CC(C(=O)O)N1C(=O)/C(=C/C=C/c2ccco2)SC1=S (stereo not given)
- inhibition (at 20 µM): 88.9% (active)

SMILES: Cc1ccc(NC(=S)N(Cc2ccc(Br)cc2)Cc2ccc(C(=O)O)cc2)cc1C
- inhibition (at 20 µM): 36.8% (inactive)

SMILES: O=[N+]([O-])c1cc(/C=N\Nc2nc(-c3ccccc3)cs2)ccc1O
- inhibition (at 20 µM): 33.1% (inactive)

SMILES: COc1cccc(-c2c(C(=O)N/N=C/c3cccnc3)nnn2-c2nonc2N)c1
- inhibition (at 20 µM): -0.9% (inactive)

SMILES: O=C1/C(=C/c2ccco2)Cc2ccccc21
- inhibition (at 20 µM): 29.3% (inactive)

SMILES: COC(=O)c1ccc(CSc2nc3ccccc3[nH]2)o1
- inhibition (at 20 µM): 1.5% (inactive)

SMILES: COc1ccccc1CNc1ccccc1F
- inhibition (at 20 µM): -1.2% (inactive)

SMILES: COc1cc(NC(=O)C(C)Oc2ccccc2)ccc1NC(=O)COc1ccccc1 (stereo not given)
- inhibition (at 20 µM): 1.7% (inactive)

SMILES: COc1ccccc1N1C(=O)C2C(C(=O)c3ccccc3)=NN(c3ccc(Br)cc3)C2C1=O (stereo not given)
- inhibition (at 20 µM): 54.9% (active)
- inhibition [1]: 55%

SMILES: CCN1CC=C2C(C#N)=C(N)C(C#N)(C#N)[C@H](c3cccc(OC)c3OC)[C@H]2C1
- inhibition (at 20 µM): 61.5% (active)

SMILES: Cc1cc(/C=C2/C(=N)N3C(=NC2=O)SN=C3S(C)(=O)=O)c(C)n1-c1ccccc1F
- inhibition (at 20 µM): 60.2% (active)

SMILES: COc1ccccc1C(=O)NNC(=O)c1cccc(C)c1
- inhibition (at 20 µM): 0.2% (inactive)

SMILES: COc1cc(/C=C2\SC(=Nc3ccc(F)cc3)N(c3ccc(F)cc3)C2=O)ccc1OCC(=O)O
- inhibition (at 20 µM): 35.3% (inactive)

SMILES: CN(C)c1ccc(N=Nc2nc3ccccc3n2C)cc1
- inhibition (at 20 µM): -6% (inactive)

SMILES: COC(=O)c1sccc1NC(=O)Nc1ccc(OC)cc1
- inhibition (at 20 µM): 1.8% (inactive)

SMILES: Oc1ccccc1N=Cc1c(O)ccc2ccccc12
- inhibition (at 20 µM): 67.4% (active)

SMILES: COc1ccc(NC(=O)/C(C#N)=C\C=C\c2ccco2)cc1
- inhibition (at 20 µM): 73.2% (inactive)
- inhibition [1]: -0.6%

SMILES: COc1cc(N=Cc2c(O)c3ccccc3oc2=O)c(OC)cc1Cl
- inhibition (at 20 µM): 73.9% (active)
- inhibition [1]: 196%

SMILES: Cc1ccc(CNC(=O)C2CCN(C(=O)c3cccc(Cl)c3)CC2)cc1
- inhibition (at 20 µM): 1.1% (inactive)

SMILES: COc1ccc(/C=C2/N=C(c3cccs3)OC2=O)cc1OC(C)C
- inhibition (at 20 µM): 106% (active)
- inhibition [1]: 100%

SMILES: CCCCC[C@H](O)/C=C/[C@@H]1[C@@H](C/C=C\CCCC(=O)O)[C@@H](O)C[C@H]1O
- inhibition (at 20 µM): -0.8% (inactive)

SMILES: COc1ccc(/C=N/N=C2/NC(=O)C(CC(=O)O)S2)cc1OCc1ccc(Cl)cc1Cl (stereo not given)
- inhibition (at 20 µM): 50.6% (inactive)
- inhibition [1]: 47.2%

SMILES: Cn1cc(/C=C2\SC(=S)N(NC(=O)c3ccccc3Cl)C2=O)c2ccccc21
- inhibition (at 20 µM): 66.4% (active)
- inhibition [1]: 117%

SMILES: CSc1nc(-c2ccco2)cc(-c2ccccc2)c1C#N
- inhibition (at 20 µM): -1.1% (inactive)

SMILES: O=C(COC(=O)CCCOc1ccccc1)NNC(=O)c1ccc([N+](=O)[O-])cc1
- inhibition (at 20 µM): -0.7% (inactive)

SMILES: CC(C)Nc1cc(N2CCCC2)ccc1[N+](=O)[O-]
- inhibition (at 20 µM): -0.2% (inactive)

SMILES: Cc1cc(C)c(C)c(S(=O)(=O)N2CCNCC2)c1C
- inhibition (at 20 µM): 0.3% (inactive)

SMILES: COc1cc(NC(=O)C2CC(=O)NC3=C2C(=O)CCC3)c(OC)cc1Cl (stereo not given)
- inhibition (at 20 µM): -1.9% (inactive)

SMILES: CC1CCN(Cc2c(O)ccc3c2O/C(=C\c2ccco2)C3=O)CC1
- inhibition (at 20 µM): 56.7% (active)
- inhibition [1]: 90.4%

SMILES: CCOC(=O)C1(Cc2ccccc2)CCCN(Cc2cnn(CC)c2)C1 (stereo not given)
- inhibition (at 20 µM): -1.6% (inactive)

SMILES: CCOc1cc(/C=N/NC(=O)CN2CCCCC2)ccc1OCc1ccc(Cl)cc1
- inhibition (at 20 µM): -0.7% (inactive)

SMILES: CC(CCC(=O)O)C1CC[C@H]2C3CCC4CC(=O)CCC4(C)[C@H]3CC(=O)C12C (stereo not given in full)
- inhibition (at 20 µM): -1.2% (inactive)

SMILES: Cc1cccc(Nc2nc(C)cc(C)n2)c1
- inhibition (at 20 µM): 1.1% (inactive)

SMILES: Cc1ccc(N=C2NC(=O)S/C2=C\c2ccco2)cc1
- inhibition (at 20 µM): 47.8% (inactive)

SMILES: N=C1S/C(=C\c2ccc(-c3cccc(Cl)c3)o2)C(=O)N1c1nccs1
- inhibition (at 20 µM): 68.1% (inactive)
- inhibition [1]: 15.5%

SMILES: Cc1ccc(N=C2NC(=O)/C(=C\c3cccs3)S2)cc1C
- inhibition (at 20 µM): 1.6% (inactive)

SMILES: Cn1cccc1/C=C1\SC(=S)N(NC(=O)c2ccccc2O)C1=O
- inhibition (at 20 µM): 66.2% (inactive)
- inhibition [1]: 25.2%

SMILES: S=C(Nc1ccc(Oc2ccccc2)cc1)N1CCOCC1
- inhibition (at 20 µM): -0.2% (inactive)

SMILES: COc1ccccc1NC(=O)CSc1nnc(Cn2c(=O)sc3ccccc32)n1C
- inhibition (at 20 µM): 0.2% (inactive)

SMILES: Clc1ccc(Cc2noc(-c3cccs3)n2)cc1
- inhibition (at 20 µM): 1.2% (inactive)

SMILES: O=C(CSc1nnc(SCc2ccccc2)s1)N/N=C/C=C/c1ccco1
- inhibition (at 20 µM): 33.4% (inactive)

SMILES: Cc1c(C(=O)Nc2ccccc2)cn2c(nc3ccccc32)c1C#N
- inhibition (at 20 µM): 3.1% (inactive)

SMILES: CC1=CC(=C(C#N)c2nc3ccccc3s2)C=C(C)N1c1ccc(F)cc1
- inhibition (at 20 µM): 66.4% (active)

SMILES: O=C(CNC(=O)c1ccco1)OCC(=O)c1ccc([N+](=O)[O-])cc1
- inhibition (at 20 µM): -0.7% (inactive)

SMILES: Oc1ccc(C=Nc2ccc(N3CCOCC3)cc2)c(O)c1
- inhibition (at 20 µM): 6.1% (inactive)

SMILES: CCS(=O)(=O)C1=NN2C(=N)/C(=C\c3ccc(OC(=O)c4ccco4)cc3)C(=O)N=C2S1
- inhibition (at 20 µM): 39.2% (inactive)

SMILES: CSc1ccccc1C(=O)NCC(c1ccco1)N(C)C (stereo not given)
- inhibition (at 20 µM): -2.2% (inactive)

SMILES: O=C1S/C(=C\C=C\c2ccco2)C(=O)N1c1ccccc1
- inhibition (at 20 µM): 54.9% (inactive)
- inhibition [1]: -0.6%

SMILES: CC(C)(C)/C(O)=C(/C#N)c1nc2ccccc2[nH]1
- inhibition (at 20 µM): -1.6% (inactive)

SMILES: CCN(CC)C(=O)c1ccc(/C=C/c2c[nH]c3ccccc23)[n+](C)c1
- inhibition (at 20 µM): 91.3% (active)
- inhibition [1]: 81.7%

SMILES: COC(=O)CN1C(=S)N(c2ccc(OC)cc2)C(=O)/C1=C/c1ccc(OC)cc1
- inhibition (at 20 µM): -1.4% (inactive)

SMILES: CCOc1cc(/C=N/NC(N)=O)ccc1OCC(=O)Nc1ccc(C)c(C)c1
- inhibition (at 20 µM): -2% (inactive)

SMILES: Cc1cc(Sc2nc(N)ncc2[N+](=O)[O-])ncn1
- inhibition (at 20 µM): -1.5% (inactive)

SMILES: CC(C)(C)NC(=O)NC(=O)COC(=O)c1ccco1
- inhibition (at 20 µM): 1.7% (inactive)

SMILES: CC1=C(C#N)C(=O)N(C2CCS(=O)(=O)C2)C(=O)/C1=C\c1ccco1 (stereo not given)
- inhibition (at 20 µM): 83.1% (active)

SMILES: N#Cc1c(N2CCCCC2)nc(N2CCCCC2)c2c1CCN(Cc1ccccc1)C2
- inhibition (at 20 µM): 8.7% (inactive)

SMILES: O=C(/C=C/c1ccccc1)NCCSCc1ccccc1Cl
- inhibition (at 20 µM): -2.6% (inactive)

SMILES: O=C(O)CC/C(=C\c1ccc(Cl)c([N+](=O)[O-])c1)c1nc2ccccc2s1
- inhibition (at 20 µM): 13.2% (inactive)

SMILES: O=C(Nc1cccc(O)c1)c1ccc([N+](=O)[O-])cc1Cl
- inhibition (at 20 µM): 0.3% (inactive)

SMILES: O=C(O)CCCCCN1C(=O)/C(=C\c2ccncc2)SC1=S
- inhibition (at 20 µM): 6.4% (inactive)

SMILES: Cc1cc(NC(=O)CSCC(=O)N(c2cccc(Cl)c2)C(C(=O)NC2CCCCC2)c2ccc(O)c(O)c2)no1 (stereo not given)
- inhibition (at 20 µM): 11.2% (inactive)

SMILES: CC[n+]1ccc(/C=C/c2c[nH]c3ccccc23)cc1
- inhibition (at 20 µM): 97.2% (active)
- inhibition [1]: 77.7%

SMILES: CCOC(=O)Cn1c2ccc(OC)cc2c2nc3ccccc3nc21
- inhibition (at 20 µM): 3% (inactive)

SMILES: O=C(N=c1ccn(-c2nc3ccccc3nc2NS(=O)(=O)c2ccc(Cl)cc2)cc1)c1ccccc1Cl
- inhibition (at 20 µM): 102% (active)

SMILES: COc1ccc(Br)cc1C(=O)Nc1ccc(N2CCCC2)cc1
- inhibition (at 20 µM): -1.9% (inactive)

SMILES: CC(C)(C)c1ccc(OC(=O)N2CCOCC2)cc1
- inhibition (at 20 µM): 1.1% (inactive)

SMILES: CC1=CC2=NC(=O)/C(=C/c3coc4ccc(Cl)cc4c3=O)C(=N)N2O1
- inhibition (at 20 µM): 99.7% (active)
- inhibition [1]: 62.3%

SMILES: CCCc1ccc2oc(C(=O)NCCN3CCCC(O)C3)c(C)c2c1 (stereo not given)
- inhibition (at 20 µM): 0.9% (inactive)

SMILES: CS(=O)(=O)C1=NSC2=NC(=O)/C(=C\c3ccc(-c4ccccc4)o3)C(=N)N21
- inhibition (at 20 µM): 34.9% (inactive)

SMILES: CC1=CC2=NC(=O)/C(=C\c3cc(C)n(-c4cccc(Cl)c4)c3C)C(=N)N2O1
- inhibition (at 20 µM): 0.2% (inactive)

SMILES: COc1ccc(O)c(C(=O)c2cnc3nc4ccccc4n3c2)c1
- inhibition (at 20 µM): 28.4% (inactive)

SMILES: c1ccc2sc(NC3=NCN(CC4CCCO4)CN3)nc2c1 (stereo not given)
- inhibition (at 20 µM): 1.1% (inactive)

SMILES: CCC(C)[C@H](NC(=O)[C@@H]1Cc2c([nH]c3ccccc23)C2c3ccccc3C(=O)N21)C(=O)N1CCC[C@@H]1C(=O)O (stereo not given in full)
- inhibition (at 20 µM): 6.9% (inactive)

SMILES: O=C(Nc1ccccc1C(=O)O)c1cccc(C(=O)Nc2ccccc2C(=O)O)c1
- inhibition (at 20 µM): 34.2% (inactive)

SMILES: Cn1nc(-c2ccccc2)c(/C=N/O)c1Cl
- inhibition (at 20 µM): -1.8% (inactive)

SMILES: CCOCCCNC(=O)/C(C#N)=C/c1ccc(C)o1
- inhibition (at 20 µM): -0.3% (inactive)

SMILES: CCOC(=O)/C(=N\Nc1cccc(C(F)(F)F)c1)N1CCOCC1
- inhibition (at 20 µM): -4.2% (inactive)

SMILES: C/C(C/C(C)=C1/SC(=S)NC1=O)=C1\SC(=S)NC1=O
- inhibition (at 20 µM): 69.5% (active)
